Laboratory results taken from the supplement of paper PMC12636033.
± gives the standard deviation of the averaged measurements. The full ranking holds about 33,000 sequences; the median of “E-score (rank enrichment, -0.5 to 0.5)” is about -0.0028, and the highest 2% start at about 0.23. This excerpt belongs to a sample that is enriched for the highest values.

Test system: 2Sb-muMax20 (muMax20 with two 1,3-bis(methyl)benzene Cys staples, A13C/A17C and Q88C/A92C, C-terminal Lys)
Assay: PBM 8-mer E-score (E-score (rank enrichment, -0.5 to 0.5)); higher = stronger preferential binding
Procedure: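 Protein binding microarray (universal PBM chip covering all 10-mers in fixed probe flanks) with chemically synthesized human Max(13-93) bHLH-LZ analogs (not full-length Max) bearing noncanonical residues (hArg, Tha, Aib, Nle at 65) and aromatic Cys staples. Read-out per 8-mer (and its reverse complement): E-score (rank-based enrichment, -0.5 to 0.5) and Z-score of median probe intensity.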

Sequence | PBM 8-mer E-score
CAAATCCA | 0.0168 ± 0.048
ATAGCGAA | 0.0983 ± 0.034
AAAGATAA | 0.124 ± 0.033
ACTTCTCT | -0.115 ± 0.094
GTTAGTTA | 0.108 ± 0.058
CCACAACA | 0.0344 ± 0.024
ATGATCAG | -0.0255 ± 0.099
GCCCCACA | 0.156 ± 0.1
CATGTATA | 0.15 ± 0.062
ATGAAATA | 0.169 ± 0.024
ATATGAAG | -0.0272 ± 0.098
TAATTATA | 0.262 ± 0.03
CGCGCGCG | -0.0393 ± 0.0083
CCCCACCC | 0.282 ± 0.076
CATAGATG | -0.111 ± 0.065
GGGGATAA | 0.234 ± 0.063
ATTAGTCA | 0.172 ± 0.041
ATGGGGAA | 0.296 ± 0.074
CCTTACAA | -0.0496 ± 0.00098
ATGGGGAG | 0.252 ± 0.011
GCCTGAGC | -0.218 ± 0.037
AACCCCCA | -0.318 ± 0.021
ACGCGAAG | -0.0725 ± 0.09
AGGTGGAA | -0.00713 ± 0.04
CAGTAAGG | -0.0281 ± 0.052

Sequence | PBM 8-mer E-score
CGGCCCAA | -0.0811 ± 0.15
GGAGGACA | -0.0957 ± 0.0057
AATAAGTA | 0.285 ± 0.0052
CATGGCAA | -0.0308 ± 0.0076
CGTTTAGC | 0.00586 ± 0.16
CGGCTAAC | -0.13 ± 0.011
ATAAACAA | 0.157 ± 0.019
AGGGAAAT | 0.264 ± 0.019
GTCGGGCA | -0.103 ± 0.025
CATCCTAG | 0.0659 ± 0.037
CTACCGAC | -0.0505 ± 0.014
ACTTCAGA | -0.161 ± 0.095
AATACAAA | 0.293 ± 0.0033
CATGTTTC | 0.05 ± 0.033
GCCGGTTA | -0.0245 ± 0.051
CGAACAAA | 0.261 ± 0.021
ACCCACGT | 0.35 ± 0.025
AGTACCCC | 0.129 ± 0.038
CACATTCC | -0.108 ± 0.075
ATAATTTG | 0.132 ± 0.036
CCAAGCAA | 0.0514 ± 0.029
CACCCCAA | 0.292 ± 0.059
ACAGTGAT | 0.142 ± 0.065
ATTATACA | 0.0477 ± 0.0088
CATTGCCA | -0.0459 ± 0.045

Sequence | PBM 8-mer E-score
AATGCCAT | 0.0622 ± 0.045
ATAGTGCG | 0.0132 ± 0.011
ATATTAAA | 0.234 ± 0.046
ATCGCTCA | 0.0207 ± 0.008
GCACGTGA | 0.241 ± 0.026
AATACAAT | 0.105 ± 0.028
CTATACTA | 0.169 ± 0.015
ATAAATTG | 0.165 ± 0.082
CTTAAATA | 0.056 ± 0.014
AACGAGAT | -0.0543 ± 0.025
ACCCCAGA | 0.156 ± 0.044
AAAGTTTA | 0.249 ± 0.022
ACTCCCCG | 0.168 ± 0.015
AAGGGGTG | 0.117 ± 0.065
CACACTTA | 0.15 ± 0.045
TGGTATAA | 0.239 ± 0.0046
TGTTAACA | 0.301 ± 0.013
AGGTAAAT | 0.0873 ± 0.074
CCCGCCAC | 0.239 ± 0.034
AAACAGAT | -0.0777 ± 0.083
AATTTATG | 0.238 ± 0.043
ACCTTCCG | 0.156 ± 0.054
GGGGTATA | 0.217 ± 0.071
AGCATTAT | 0.224 ± 0.0032
ACAGAAAG | 0.278 ± 0.04

Sequence | PBM 8-mer E-score
ATATTGAA | 0.0093 ± 0.059
ATGTGTTG | 0.197 ± 0.039
ACACACAA | 0.0979 ± 0.013
AGAAACAC | 0.0175 ± 0.091
ACCCCGCC | 0.318 ± 0.056
CAAATTGG | 0.0841 ± 0.087
ACAGCAAC | -0.0541 ± 0.075
GAACATAA | 0.198 ± 0.058
CTCTACTA | 0.168 ± 0.024
CACCCCTC | 0.278 ± 0.026
TACCCCCA | -0.0172 ± 0.023
CACATGTG | 0.395 ± 0.00083
CTGTACAA | 0.0289 ± 0.12
AATAGTTG | 0.256 ± 0.032
AAGTGGGG | 0.264 ± 0.032
GATGATCC | -0.0779 ± 0.039
AATGACCG | -0.0804 ± 0.021
GCATGATA | 0.214 ± 0.029
CATGTTGA | 0.257 ± 0.02
AATGTTGA | 0.0172 ± 0.078
CTCCAATA | 0.0951 ± 0.05
TCAGCCGA | -0.258 ± 0.094
AGCACCTC | 0.00592 ± 0.042
AGTAGAAT | 0.192 ± 0.0085
CGATACGA | -0.06 ± 0.12

Sequence | PBM 8-mer E-score
ATATTACA | 0.173 ± 0.13
CCATGTAC | -0.0138 ± 0.036
ACGTGCAA | 0.252 ± 0.037
AAGTATAT | 0.136 ± 0.0036
GTATAAGA | 0.212 ± 0.037
CGTACCCA | 0.0446 ± 0.097
GCTCTCTA | -0.0575 ± 0.015
ACCGCCCC | 0.171 ± 0.074
CACGAGGA | -0.017 ± 0.031
ACTCGGAA | -0.104 ± 0.083
CCCCACAC | 0.19 ± 0.13
TACGAGGA | 0.169 ± 0.069
ACCTATCG | 0.13 ± 0.048
ACGAAGGC | -0.148 ± 0.011
AGTGCATC | -0.00688 ± 0.015
AAAGAATG | 0.0117 ± 0.014
GATATTAA | 0.123 ± 0.014
TATTAAAA | 0.142 ± 0.065
CAATGGTA | 0.0764 ± 0.11
AAATATTA | 0.243 ± 0.032
ATAGGTAA | 0.0236 ± 0.0059
CAGCCCCA | 0.166 ± 0.062
CATGTAGC | 0.084 ± 0.043
ACAAAATG | 0.238 ± 0.039
AGACACAA | 0.00927 ± 0.0092

Sequence | PBM 8-mer E-score
ATAACACG | 0.137 ± 0.063
CGATTGAC | -0.0145 ± 0.035
ATAATTAA | 0.141 ± 0.023
AATAGCAT | 0.262 ± 0.023
AATCTTCC | 0.0406 ± 0.055
ACATGCAC | 0.0993 ± 0.062
GATATATA | 0.152 ± 0.015
TATGCAAA | 0.0419 ± 0.0014
TCCCACCA | -0.0255 ± 0.1
ACGTGTTC | 0.103 ± 0.017
ACGTGGAC | 0.15 ± 0.054
TGGGTACA | -0.0341 ± 0.055
ATATCTTA | 0.124 ± 0.0016
TAGTTCGA | 0.117 ± 0.065
AAGTTAGC | 0.00664 ± 0.0061
CCACGTCC | -0.141 ± 0.039
TAACATAA | 0.217 ± 0.058
AACATATG | 0.182 ± 0.013
CCTGGTTA | -0.0217 ± 0.078
TTAATGAA | 0.115 ± 0.088
ACTCGTAA | 0.213 ± 0.042
AAAGGGCT | 0.0103 ± 0.021
CTTCAGAC | -0.147 ± 0.0041
ATTTTTAC | 0.127 ± 0.05
GTATTACA | 0.253 ± 0.024

Sequence | PBM 8-mer E-score
CCTCTACA | 0.0181 ± 0.028
ACACTACG | 0.0974 ± 0.045
AAAAATAT | 0.16 ± 0.01
AGACCTAG | -0.205 ± 0.0049
ATCGACGC | 0.0538 ± 0.027
GCCCATAA | 0.0149 ± 0.062
GAAACATC | 0.0426 ± 0.019
AGAGACCA | 0.0299 ± 0.014
CAATACAA | 0.234 ± 0.0058
ACCTTAAG | -0.0585 ± 0.037
CTACCCCA | 0.259 ± 0.021
CAGGGGGG | -0.241 ± 0.072
GACGGAAC | -0.127 ± 0.049
TAAGATAA | 0.0702 ± 0.044
CGTTCTAA | 0.032 ± 0.071
GAAACATA | 0.268 ± 0.048
AGGGTGGA | -0.0307 ± 0.022
CAGTCCGC | -0.188 ± 0.055
CAACAGAC | 0.0401 ± 0.00088
AGGGTGGC | 0.0374 ± 0.1
GCCGGCCC | -0.162 ± 0.0086
ACCTATAT | 0.233 ± 0.0084
